# GLD-1 RNA inh = GLD-1-TGE RNA interaction inhibition (C. elegans). purified GLD-1 + fluorescein TGE RNA, fluorescence polarization. inhibition, % at 5.96 µM. 320,000 compounds, 0.44% hits;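 active = percent inhibition above a per-plate cutoff, the plate mean of test compounds plus 3 SD, cut at about 30% in these data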;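 also: 0% = DMSO wells with GLD-1 and probe and 100% = wells lacking GLD-1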
# E coli Lon inh = inhibits E. coli Lon protease; P0A9M0; purified E. coli Lon protease, fluorescence polarization; inhibition, % at 7.94 µM; 360,000 compounds, 0.42% hits; in the data active = inhibition above about 13%, passing the limit was not always enough;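 also: 0% = enzyme with probe and DMSO and 100% = no enzyme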
# EBV gp42 inh = inhibitors of Epstein-Barr virus glycoprotein 42 | Q1HVG2 | Fluorescence polarization binding assay, mP read-out | inhibition, % (tested at 21.74 µM) | 220,000 compounds, 0.42% hits | AID 1085; in the data active = inhibition above about 50%
# Target sequence (Q1HVG2 whole entry, looked up): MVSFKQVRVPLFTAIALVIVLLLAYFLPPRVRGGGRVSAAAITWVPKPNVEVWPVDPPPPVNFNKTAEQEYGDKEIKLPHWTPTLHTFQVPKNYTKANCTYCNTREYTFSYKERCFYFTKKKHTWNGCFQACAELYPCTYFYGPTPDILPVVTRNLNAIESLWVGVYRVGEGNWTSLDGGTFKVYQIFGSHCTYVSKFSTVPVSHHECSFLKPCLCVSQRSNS
# BCLXL inh = Bcl-xL (human) inhibition | inhibition, % at 10.9 µM | 320,000 compounds, 0.7% hits | AID 2129 | Q07817 | GST-Bcl-xL / FITC-Bim BH3 peptide fluorescence polarization;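 active = inhibition above the mean of all tested compounds plus 3 SD, cutoff set per campaign, cut at about 30% in these data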;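 also: 0% = DMSO wells and 100% = unlabeled Bim-BH3 peptide competitor; inhibitors lower millipolarization by displacing the labeled peptide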
# MCL1 BIM primary = inhibitors of human MCL1 binding to BIM-BH3 peptide; GST-MCL1 / FITC-Bim-BH3 fluorescence polarization; inhibition, % at 10.9 µM; AID 2057; 320,000 compounds, 0.68% hits;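 active = inhibition above the mean inhibition of all tested compounds plus 3 SD, set per campaign, cut at about 40% in these data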;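 also: 0% = DMSO wells and 100% = unlabeled Bim-BH3 peptide control; higher means more loss of mP so more displacement of Bim peptide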
# Target sequence (Q07820 whole entry, looked up): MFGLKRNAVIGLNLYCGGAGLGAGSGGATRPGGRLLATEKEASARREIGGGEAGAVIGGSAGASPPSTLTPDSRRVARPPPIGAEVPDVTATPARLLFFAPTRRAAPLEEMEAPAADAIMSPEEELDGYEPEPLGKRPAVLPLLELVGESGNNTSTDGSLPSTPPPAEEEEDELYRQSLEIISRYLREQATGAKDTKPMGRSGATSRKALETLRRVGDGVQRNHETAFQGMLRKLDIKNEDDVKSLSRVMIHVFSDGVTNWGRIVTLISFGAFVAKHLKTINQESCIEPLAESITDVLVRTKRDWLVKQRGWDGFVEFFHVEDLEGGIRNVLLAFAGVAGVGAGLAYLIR
# MEX-5 binding = C. elegans MEX-5 TCR-2 RNA binding activity. 300,000 compounds, 0.38% hits. MEX-5/FITC-TCR2 RNA binding, fluorescence polarization; hits give low values. activity score (negative = inhibition of binding), % at 10 µM;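 active = inhibition past about -25% in most replicates, and total fluorescence under double the plate's negative control median, limit read from the data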;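 also: 0% = DMSO and -100% = 5 µM competing unlabeled TCR2 RNA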
# E coli Lon conf = E. coli Lon inhibition confirmation; shares compounds with E coli Lon inh; purified E. coli Lon, fluorescence polarization; inhibition, % at 7.94 µM; 1,400 compounds, 31% hits; in the data active = inhibition above about 16%;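 also: 0% = enzyme with probe and DMSO and 100% = no enzyme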
# Starred values were filed as active, the others as inactive; ? = inconclusive; · = no result shown; + = active, no number. Rows were chosen to be rich in hits. Some 1.4% of all compounds tested hit in one or more screens of this group.
SMILES,GLD-1 RNA inh,E coli Lon inh,EBV gp42 inh,BCLXL inh,MCL1 BIM primary,MEX-5 binding,E coli Lon conf
Cc1ccc(CCNC(=O)C2CCCN(S(=O)(=O)c3c(C)noc3/C=C/N(C)C)C2)cc1 (centres undefined),-42,-48,3,-23,-36,·,·
COc1cccc(C(=O)Oc2ccc3ccc(=O)oc3c2)c1,4,23*,·,1,6,1,47*
COc1ccc(N(CC(=O)NC2CC2)S(=O)(=O)c2ccccc2)cc1,3,-4,·,7,6,1,·
O=C(CCC(=O)N1CCOc2ccccc21)NCc1cccnc1,1,3,·,2,3,0,·
C=CCCC(=O)NC1CCCc2c1cnn2-c1ccccc1F (centres undefined),0,29*,·,2,8,0,2
O=C1NC(=O)C2(N1)C(=O)c1cccc3cccc2c13 (centres undefined),·,+,·,·,·,·,+
CCOc1ncccc1C(=O)OCC(=O)Nc1cc(S(=O)(=O)N(CC)CC)ccc1C,0,13*,-1,2,-4,2,-2
Cc1c(N/C(=N/S(=O)(=O)c2cc([N+](=O)[O-])ccc2Cl)c2ccccc2)c(=O)n(-c2ccccc2)n1C,-4,19*,-2,9,6,0,-11
O=C(N/N=C/C(Cl)=C\c1ccccc1)c1cnccn1,7,-9,-2,1,-2,-4,·
C[C@@H]1CN([C@H](C)CO)C(=O)CCCn2nncc2CO[C@H]1CN(C)S(=O)(=O)c1ccc(F)cc1,·,-1,·,·,·,·,·
CCCNC(=O)c1ccc2c(=O)c(O)c(-c3ccsc3)[nH]c2c1,4,+,-8,8,6,?,182*
Cc1ccccc1OCCNc1cc(N2CCCCC2)ccc1[N+](=O)[O-],10,15*,3,8,4,3,8
COc1ccccc1N1CCN(CCCNC(=O)C2CCCN(c3ncnc4c3nc3n4CCCCC3)C2)CC1 (centres undefined),3,4,·,2,3,-2,·
N#CCC(=O)Nc1ccc(C(=O)OCC(=O)N2CCN(C(=O)c3ccco3)CC2)cc1,-17,-75,·,·,·,·,·
CCOC(=O)C1=C(COC(=O)c2ccccc2OC(F)F)NC(=O)NC1C (centres undefined),2,14,·,-3,0,3,·
O=C(/C=C/c1ccc(Cl)cc1)NC(=S)Nc1ccccc1C(=O)O,7,17*,-3,-4,4,0,-7
COCCCNC(=O)c1ccc2c(=O)n(Cc3ccc(OC)cc3)c(=O)[nH]c2c1,3,-3,-4,-1,3,-1,·
COC(CNC(=O)c1cccnc1)OC,-2,0,2,3,3,1,·
C[C@@H]1CN([C@@H](C)CO)C(=O)CCCn2nncc2CO[C@H]1CN(C)Cc1ccccc1C(F)(F)F,·,-3,·,·,·,·,·
CC1(C(=O)NS(=O)(=O)c2ccc(C#N)cc2)CCN1C(=O)CCC1CCCC1 (centres undefined),·,-12,·,·,·,·,·
O=C(Nc1ccccc1C(=O)N1CCN(Cc2ccccc2)CC1)c1ccc(F)cc1,1,22*,·,3,9,-2,-1
CCCCC1=CC2=C(c3ccco3)C(=O)C(C)(OC(=O)c3ccc(OC)cc3)C(=O)C2=CN1Cc1ccc2c(c1)OCO2 (centres undefined),10,-7,0,4,9,-6,·
Cc1c(C(=O)N2CCCCC2)oc2ccc(Br)cc12,-2,-7,·,0,0,1,·
COc1ccc(S(=O)(=O)N2C3CCC2CC(NC(=O)NC2CCCCC2)C3)cc1 (centres undefined),3,82*,-1,2,-1,-1,0
Cc1cccc(NC(=O)C2CCCN(S(=O)(=O)c3c(C)nn(C)c3C)C2)n1 (centres undefined),9,12*,-2,0,2,-1,-9
SMILES,GLD-1 RNA inh,E coli Lon inh,EBV gp42 inh,BCLXL inh,MCL1 BIM primary,MEX-5 binding,E coli Lon conf
NC(=O)CSc1cn(Cc2cccc(F)c2)c2ccccc12,0,26*,4,4,-2,1,-9
CNC(=O)CSc1nc2nn(-c3ccccc3)c(=O)c-2c2n1CCCCC2,-2,-1,-10,0,2,-3,·
O=C(CN1CCCC1c1cccs1)Nc1cccc(S(=O)(=O)N2CCCC2)c1 (centres undefined),-2,-6,·,-4,1,·,·
Cc1ccc(S(=O)(=O)N2CCCCC2)cc1C(=O)Nc1ccc(S(=O)(=O)Nc2ncccn2)cc1,-1,-1,-5,4,15,0,·
Cc1ccc(S(=O)(=O)N2[C@@H](c3ccccc3)C(C(=O)O)=CC[C@H]2c2ccc(C(C)C)cc2)cc1,3,-3,·,10,7,·,·
CCN(CC)S(=O)(=O)c1ccc(N2CCOCC2)c(NC(=O)c2cc3ccccc3o2)c1,·,30*,·,·,·,·,-2
C=CCNC(=O)C(C)N1c2cccc3cccc(c23)S1(=O)=O (centres undefined),-7,2,·,1,0,0,·
COc1ccccc1Cn1c(=S)[nH]c2cc(C(=O)N3CCCC(C)C3)ccc2c1=O (centres undefined),·,-9,·,·,·,·,·
COc1ccccc1NCCC(=O)O,4,4,-19,2,1,3,·
Brc1ccc(C2=CC(c3cccs3)n3ncnc3N2)cc1 (centres undefined),151*,141*,161*,168*,+,-51*,161*
N#CC1=C(N)C2=C(N3CCCCC3)CCCC2C1(C#N)C#N (centres undefined),18,24*,-18,25,35,-44*,0
Cc1cccc(Cl)c1NC(=O)N1CCCN(c2ncccc2[N+](=O)[O-])CC1,4,25*,9,2,3,-1,-8
CCC(CC)c1nnc(NC(=O)COc2ccc3c(C)cc(=O)oc3c2)s1,0,-3,-16,-5,-5,·,·
CC(=O)NC(c1ccc(C(C)C)cc1)c1c(O)ccc2ccccc12 (centres undefined),8,8,·,3,5,-3,·
Cc1ccccc1C(=O)N1CCN(c2ccc(N3CCOCC3)nn2)CC1,4,23*,·,0,-7,-2,6
O=C(N/N=C/c1ccccc1)C(=O)N/N=C/c1ccccc1,4,20*,·,3,0,-2,3
CN(C)c1cccc(C(=O)NCc2ccccc2Cl)c1,4,68*,-5,3,-2,2,-2
COc1ccc(Br)cc1C(=O)CCC(=O)OCC(=O)Nc1cc(C(N)=O)cc(C(N)=O)c1,·,-5,·,·,·,·,·
O=C(C1CCCN(C2CC(=O)N(c3ccc(Cl)cc3)C2=O)C1)N1CCCC1 (centres undefined),·,-3,·,·,·,2,·
Cc1cccc(-c2cccc(NC(=O)C3CCCN(C(=O)c4csc(C)n4)C3)c2)c1 (centres undefined),2,79*,·,2,-2,-1,6
CC(NC(=O)COC(=O)C12CC3CC(CC(Br)(C3)C1)C2)c1ccccc1 (centres undefined),8,26*,·,·,·,·,-1
CCc1ccc(C(O)(CC(C)C)C(CN2CCOCC2)c2ccccc2)cc1 (centres undefined),·,-8,·,·,·,-2,·
